Data reported in PubChem BioAssay AID2238 (Southern Research Specialized Biocontainment Screening …, 2010).
Calls of active or inactive are those of the source. The rule behind the calls is not given here.

experiment: West Nile virus CPE inhibition, SAR follow-up, cell-based, synthesized analogs (AID 2238); settings: West Nile virus CPE inhibition in cells; max CPE inhibition: measured here: maximum CPE inhibition observed, at 40 µM, stronger effect = higher value unless noted; series mostly up to 40 µM; CPE inhibition: at the top concentration

Structure (SMILES)	CPE inhibition	max CPE inhibition
COc1ccc(-c2csc(N(CCCN(C)C)C(=O)c3ccccc3F)n2)cc1	3.61% [at 80 µM] (inactive)	3.61% [measured here: maximum CPE inhibition observed, at 80 µM, stronger effect = higher value]
O=C(CSc1nc2ccccc2c(=O)n1-c1ccc(F)cc1F)Nc1ccc(N2CCOCC2)cc1		58% [measured here: maximum CPE inhibition observed, at 80 µM, stronger effect = higher value]
O=C(CSc1nc2ccccc2c(=O)n1-c1ccccc1)Nc1ccc2c(c1)CCC2		72%
CN(C)CCCNC(=S)N1CCN(c2nc(-c3ccccc3)cs2)CC1		55.7% [measured here: maximum CPE inhibition observed, at 20 µM, stronger effect = higher value]
OC1c2cc(Br)ccc2N=C2CCCN21 (stereo not given)		79.7%
CCN(CC)CCCNC(=S)N1CCN(c2nc(-c3ccc(F)cc3)cs2)CC1	6.51% [at 20 µM] (inactive)	29.4% [measured here: maximum CPE inhibition observed, at 20 µM, stronger effect = higher value]
O=C(CSc1nc2ccccc2c(=O)n1-c1ccccc1F)Nc1ccc2c(c1)CCC2		71.6% [measured here: maximum CPE inhibition observed, at 20 µM, stronger effect = higher value]
O=C(CSc1nc2ccccc2c(=O)n1-c1ccc(F)c(Cl)c1)Nc1ccc2c(c1)CCC2		65.7% [measured here: maximum CPE inhibition observed, at 20 µM, stronger effect = higher value]
